From PubChem BioAssay AID936 (University of Pittsburgh Molecular Library Screening Center, 2007)

test: H2O2 production by redox-active compounds – biochemical, 1 mM DTT, artefact control for Plk1 PBD inhibitor project, dose response (AID 936); details: Redox cycling H2O2 generation, cell-free; call rule not given here

EC50, inactive:
O=C1C(C2=C(O)c3ccccc3C2=O)=Nc2ccccc21 > 50 µM
CCC(Sc1nc2n[nH]c(C)c2c(=N)n1-c1cccc(Cl)c1)C(=O)NCCOC (stereo not drawn) > 50 µM
O=C(O)COc1ccc(Br)cc1/C=N/O > 50 µM
